Compound activity deposited in PubChem BioAssay by National Center for Advancing Translational Sciences (NCATS).
Most compounds without a hit are left out; they make up all but 19% or so of the library.
DT40 TDP1 CPT – DT40-hTDP1 cell growth loss with CPT. chicken DT40 Tdp1-/-;hTDP1 cells + 20 nM CPT, ATP luminescence, 48 h. Potency, µM (highest dose often 46.2 µM), actives largely listed as inhibitors. 420,000 tested, 12% active. AID 686979; further: nearly all actives have a fitted effect of over 55% in size
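Cell growth measured by CellTiter-Glo luminescence after a minimum 48 h, 37 C compound exposure with 20 nM CPT in Tdp1-knockout DT40 cells stably expressing hTDP1, seeded 400/well; qHTS titration format.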
IL-1B inflam inh – inhibitors of inflammasome signaling (IL-1 beta secretion); THP-1 LPS/ATP IL-1B secretion, AlphaLISA, 16 h; active compounds read low; activity change, % at 57.5 µM; 360,000 tested, 4.7% active; in the data active means activity change below about -50%; inconclusive means mostly about -30% to -49%
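Secreted IL-1B measured by AlphaLISA bead assay after 16 h compound exposure of THP-1 cells; compounds (final up to 57.5 uM) added 1 h before LPS (250 ng/mL) and ATP (1.25 mM) stimulation; lower signal means less secretion.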
BCR signal inh – inhibitors of chronic active B-cell receptor signaling. ABC-DLBCL IkBa-CBG/CBR reporter, luminescence ratio, 4 h. Potency, µM (series often up to 46.1 µM), actives largely listed as inhibitors. 340,000 tested, 0.05% active. AID 493014; active means well fitted inhibition curve with a large enough effect in the signal ratio, with a control signal flat, not every such curve was filed as active; inconclusive means small, poorly fitted or top-dose-only effect, or effect the other way, or a change in a side signal; the % refers to the signal ratio
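TMD8 human ABC-DLBCL cells with doxycycline-inducible IκBα–green luciferase fusion and unfused red luciferase, in 0.5% FBS medium; compounds up to 46 uM, 4 h at 37C. Green/red luminescence ratio, filter-overlap corrected, fitted to concentration-response curves.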
DT40 TDP1 no CPT – qHTS for Inhibitors of human tyrosyl-DNA phosphodiesterase 1 (TDP1): qHTS in cells in absence of CPT. DT40 Tdp1-/- hTDP1 cells, no CPT, ATP luminescence, 48 h. Potency, µM (titrated, usually from 46.2 µM), hits mostly inhibitors. 420,000 tested, 15% active; further: nearly all actives have a fitted effect of over 55% in size
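Seeded 400 DT40-hTDP1 cells/well (vehicle DMSO, no 20 nM CPT); pinned compounds; ≥48 hr at 37 °C; CellTiter-Glo luminescence as viability measure.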
SW480 rerep – induces DNA re-replication in SW480 colon adenocarcinoma cells; AID 624297; SW480 DNA re-replication, Hoechst DNA content imaging, 48 h; 340,000 tested, 1.8% active; Potency, µM (highest dose often 46.1 µM), most hits filed as activators; further: nearly all actives have a fitted effect of over 55% in size
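Hoechst fluorescence of nuclei (405 nm excitation, 500-530 nm emission) measured by plate-scanning imager after 48 hr compound exposure at 37 C; re-replication scored as increased number of nuclei with elevated intensity.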
MCF10A rerep – inducers of DNA re-replication in MCF 10A breast cells; MCF 10A DNA re-replication, Hoechst nuclear intensity, 48 h; Potency, µM (series often up to 46.1 µM), hits mostly activators; 350,000 tested, 2.9% active; further: nearly all actives have a fitted effect of over 50% in size
A number is an active result; - = inactive; ? = inconclusive; . = no result shown; [ ] = another dose, or the depositor's remark. Unless noted, the call rests on the fitted dose curve; in most records, active means well fitted curve in the direction sought with a large enough effect; inconclusive means small, poorly fitted or top-dose-only effect, or another doubt; inactive means no such curve, though single readings can be large; an effect the other way counts as inactive or inconclusive.

SMILES	DT40 TDP1 CPT	IL-1B inflam inh	BCR signal inh	DT40 TDP1 no CPT	SW480 rerep	MCF10A rerep
C=CCn1c(N)c(C(=O)Nc2ccccc2)c2nc3ccccc3nc21	-	-62	-	?	-[9.22 µM]	5.6µM
COc1ccc(N2CCN(S(=O)(=O)c3csc(C(N)=O)c3)CC2)cc1	-	.	.	-	.	.
CN1CCN(C2CN(Cc3cn(Cc4ccc(F)cc4)nn3)S(=O)(=O)C2)CC1 (stereo not drawn)	-	-64.6	.	-	.	.
Cc1nnsc1C(=O)Nc1ccc(S(=O)(=O)N2CCCCC2)cc1	21µM	-	-	?	-	-
COc1cccc(N2CCN(C(=O)CCn3nc(C)c(S(=O)(=O)N4CCCC4)c3C)CC2)c1	?	.	.	15µM	.	.
COC(=O)N1CCC[C@@]2(CCN(Cc3nccs3)C2)C1	-	.	.	-	.	.
O=C(Nc1ccc2c(c1)nc1n2CCN(C2CCCCC2)C1)c1ccco1	?	-	-	?	-	-
CCCCc1ccc(N2C(=NC(=O)C3CCCO3)SC3CS(=O)(=O)CC32)cc1 (stereo not drawn)	-	?	-	-	-	-
Cc1ccc(CN2CCSCC2)c(C)c1	-	-	-	-	-	-
O=C(C1CCN(c2ncnc3c2nc2n3CCCCC2)CC1)N1CCN(c2ccccc2F)CC1	?	-	-	20.6µM	-	-
COc1ccc(NC(=O)CSc2ccc3c(c2)OCCO3)cc1OC	21µM	-	-	?	-	-
O=C(NCC1CCCO1)c1cc(-c2ccccc2)on1 (stereo not drawn)	?	-79.9	?	?	-	-
Nn1c(Cc2cccc3ccccc23)nnc1SCc1ccc(Cl)c(Cl)c1	-	-71.7	?	-	?	?
COc1ccc(C(C)=O)cc1CSc1nnc(Nc2ccc(C)cc2)s1	?	-66	-	23µM	-	-
COc1cccc(/C=N/NC(=O)C(=O)N2CCCCCC2)c1O	?	-	-	?	?	-
COc1ccc(OC)c(N(CC(=O)Nc2cccnc2)S(=O)(=O)c2ccc(C)cc2)c1	16.4µM	-	?	?	-	-
CC(C)(C)NC(=O)C(c1ccnc2ccccc12)n1c(=O)c(-c2ccco2)nc2ccccc21 (stereo not drawn)	?	-	.	?	.	.
O=S(=O)(c1ccc(S(=O)(=O)N(Cc2ccccc2)Cc2ccco2)cc1)N1CCCC1	15µM	-	.	?	-	-
COc1cc2[nH]c(=S)nc(NCC3CCCO3)c2cc1OC (stereo not drawn)	-	-	-	-	-	-
O=C(Nc1ccc(Cl)cc1)C(Cl)C(=O)c1ccccc1 (stereo not drawn)	9.2µM	?	?	13µM	?	?
Cc1ccc([C@H]2C[C@H](n3cc(-c4ccc(F)cc4)nn3)[C@@H](O)CN2C(=O)c2cccs2)cc1	-	-51.5	.	?	.	.
O=S(=O)(Nc1nc2ccccc2nc1Nc1ccc2c(c1)OCO2)c1ccc(F)cc1	18µM	-	-	13µM	-	-
COc1ccc(Cc2nnc(NC(=O)c3ccco3)s2)cc1	-	-	-	-	-	-
O=C(CSc1cccc[n+]1[O-])c1ccccc1Br	3.7µM	-	?	5.2µM	?	-
CCC(C)Sc1cccc(-c2nc3cnccn3c2NC2CCCCC2)c1 (stereo not drawn)	20.6µM	-	?	16.4µM	?	18.4µM
SMILES	DT40 TDP1 CPT	IL-1B inflam inh	BCR signal inh	DT40 TDP1 no CPT	SW480 rerep	MCF10A rerep
O=C(NC(=S)Nc1ccc(Cc2ccncc2)cc1)c1ccccc1F	?	-74	?	?	-	?
CCN1C[C@@H]2[C@@H]3C(=O)N(C)C(=O)[C@@H]3[C@](C)(C1=O)N2C(=O)c1ccc(Cl)c(Cl)c1	-	-	.	-	-	-
COCCNCc1ccccc1[N+](=O)[O-]	-	-	?	-	-	-
COc1cccc(-n2c(=O)n(Cc3ccccc3)c(=O)c3[nH]cnc32)c1C	-	-	?	?	-	-
Cc1cc2c3c([nH]c2cc1S(=O)(=O)NCCCOC(C)C)CC(C)(C)CC3=O	?	-	-	?	-	-
CC1Cc2ccccc2N1C(=O)CSc1nc2cc3c(cc2cc1C#N)OCO3 (stereo not drawn)	?	-	-	?	-[9.22 µM]	-
Cc1cc(/C=C2\SC(=S)N(C)C2=O)c(C)n1-c1ccccc1O	21µM	-84	.	8.2µM	12µM	13µM
COc1ccc(Cn2c(SCc3ccc(C(=O)NCc4cccs4)cc3)nc3ccncc32)cc1	18µM	.	.	?	.	.
COc1ccccc1CNC(=O)c1cc(S(=O)(=O)N2CCCCC2)c[nH]1	-	-	-	-	-	-
CC(=O)N1CCc2ccc(S(=O)(=O)N3CCc4ccccc43)cc21	21µM	-	-	5.2µM	-	-
COc1cccc(NC(=O)c2ccc3nc(C)c(N(C)Cc4ccc(NC(C)=O)cc4)n3c2)c1	?	-	.	-	.	.
COC(=O)Cn1c(C(=O)N(C)C)cc2c1C[C@H]1CN(C(=O)c3ccccc3)[C@@](Cc3ccc(F)cc3)(C(=O)OC)[C@@H]21	?	-	.	?	.	.
O=C(O)/C=C/C(=O)Nc1ccccc1SC(F)(F)F	7.3µM	-	-	21µM	-	-
Fc1cccc(F)c1/C=C/c1ccc2ccccc2n1	?	-	?	?	.	-
O=C(CCCOc1ccc(Cl)cc1Cl)N1CCc2ccccc2C1	-	-	-	-	2.59µM	3.26µM
COc1ccccc1-c1nnc(C2CCN(S(=O)(=O)c3ccc([N+](=O)[O-])cc3)CC2)o1	?	-	-	?	-	-
COCCn1c(=O)c(-c2ccc(Cl)cc2)nc2cnc(Oc3ccccc3)nc21	-	.	.	-	.	.
CCOC(=O)C1CCN(C(c2ccc(OCC)cc2)c2c(O)cc(C)n(CCOC)c2=O)CC1 (stereo not drawn)	-	.	.	-	.	.
C=CCN(c1ccc(OC)cc1)S(=O)(=O)c1ccc(Cl)c(C(=O)OCC(=O)c2c(N)n(C)c(=O)n(C)c2=O)c1	?	-	.	?	-	-
COc1ccc(CNC(=O)COC(=O)c2ccc(S(=O)(=O)NCc3ccco3)cc2)cc1	-	-	?	-	-	-
